Drawing on ChEMBL document CHEMBL4808148, “HDAC6 screening dataset using tau-based substrate in an enzymatic assay yields selective inhibitors and activators” (2021), this text covers inhibition for 42 compounds.

This test deals with T1, Protein deacetylase HDAC6 (Homo sapiens) (UniProt Q9UBN7).
T1 sequence (whole entry): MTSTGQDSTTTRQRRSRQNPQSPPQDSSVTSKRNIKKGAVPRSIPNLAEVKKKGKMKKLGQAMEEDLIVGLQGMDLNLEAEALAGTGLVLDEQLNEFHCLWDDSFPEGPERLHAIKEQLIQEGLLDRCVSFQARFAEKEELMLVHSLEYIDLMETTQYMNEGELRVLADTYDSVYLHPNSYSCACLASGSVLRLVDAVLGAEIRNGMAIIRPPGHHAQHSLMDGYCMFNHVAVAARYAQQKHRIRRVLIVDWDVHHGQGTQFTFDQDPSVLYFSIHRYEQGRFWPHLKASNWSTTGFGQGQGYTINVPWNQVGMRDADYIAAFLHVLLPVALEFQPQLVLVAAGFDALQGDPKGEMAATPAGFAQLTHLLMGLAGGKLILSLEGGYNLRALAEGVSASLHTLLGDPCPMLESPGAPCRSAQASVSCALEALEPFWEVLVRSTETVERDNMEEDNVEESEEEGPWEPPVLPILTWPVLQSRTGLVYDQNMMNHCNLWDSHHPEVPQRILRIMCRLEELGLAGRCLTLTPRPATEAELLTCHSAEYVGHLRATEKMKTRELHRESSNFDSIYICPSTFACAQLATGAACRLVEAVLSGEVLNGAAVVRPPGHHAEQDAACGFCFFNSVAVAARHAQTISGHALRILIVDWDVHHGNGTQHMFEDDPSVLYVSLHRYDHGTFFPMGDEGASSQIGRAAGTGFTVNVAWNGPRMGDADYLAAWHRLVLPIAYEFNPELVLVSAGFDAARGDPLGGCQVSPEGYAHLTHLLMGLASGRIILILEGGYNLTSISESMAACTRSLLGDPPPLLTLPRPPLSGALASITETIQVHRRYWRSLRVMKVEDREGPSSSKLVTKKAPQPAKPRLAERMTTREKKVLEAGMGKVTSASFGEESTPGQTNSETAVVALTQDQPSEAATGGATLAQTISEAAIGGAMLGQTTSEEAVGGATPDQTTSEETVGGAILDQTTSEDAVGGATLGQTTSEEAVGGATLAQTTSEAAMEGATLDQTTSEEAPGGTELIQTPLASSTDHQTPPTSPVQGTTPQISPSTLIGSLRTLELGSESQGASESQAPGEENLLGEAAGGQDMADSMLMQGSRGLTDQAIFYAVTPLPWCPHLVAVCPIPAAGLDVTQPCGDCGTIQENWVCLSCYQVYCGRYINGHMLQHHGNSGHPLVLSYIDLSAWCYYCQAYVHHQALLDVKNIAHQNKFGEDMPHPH
The settings on record: at 10 µM.

Out of some 5,600 compounds screened, about 390 (7%) showed an effect of 50% or more. The sample as a whole holds a higher share of strong results than the screen did.

For `C[C@H](CCC(=O)O)[C@H]1CC[C@H]2[C@@H]3CC[C@@H]4C[C@H](O)CC[C@]4(C)[C@H]3CC[C@]12C`, the inhibition (as a rule, the relative decrease from the control value, in per cent) was -5.26%.
As to `C[n+]1ccccc1CN=O`, the inhibition stood at 10.8%.
Under `CCO[C@@H]1OC(=O)C[C@@H]1NC(=O)[C@@H]1CCCN1C(=O)[C@@H](NC(=O)c1ccc(N)c(Cl)c1)C(C)(C)C` stands 12.6%; under `CN[C@@H]1[C@H](O[C@H]2[C@H](O[C@H]3[C@H](O)[C@@H](O)[C@H](NC(=N)N)[C@@H](O)[C@@H]3NC(=N)N)O[C@@H](C)[C@]2(O)CO)O[C@@H](CO)[C@H](O)[C@H]1O`, 8.93%.
The result for `CCNCc1cc(C(C)(C)C)c(O)c(C(C)(C)C)c1` reads 36.2%; that for `c1cc(-c2cnn3cc(-c4ccc(OCCN5CCCCC5)cc4)cnc23)ccn1`, 69.7%.
Under `CC1(N2CCC(n3c([C@H]4CCCNC4)nc4ccccc43)CC2)CCCCCCC1` stands -2.41%.
`CO[C@H]1/C=C\C=C(/C)C(=O)NC2=CC(=O)C(NCCN(C)C)=C(C[C@@H](C)C[C@H](OC)[C@H](O)[C@@H](C)/C=C(\C)[C@@H]1OC(N)=O)C2=O`: the inhibition was determined as 6.6%.
Under `NC(=O)c1[nH]cnc1O` stands 3.67%; under `Cc1ncc([N+](=O)[O-])n1CC(O)CN1CCOCC1` (configuration not stated), -5.36%.
Under `COc1cc(NC(=O)c2cccc(-n3cc(NC(=O)Nc4cccc(C)c4)cn3)c2)cc(OC)c1OC` stands 0.29%.
For the compound `CCOC(=O)C1=C(N)Oc2ccc(Br)cc2[C@H]1[C@H](C#N)C(=O)OCC`, the inhibition is 52.9%.
Under `CC(C)(C)NCC(O)c1cc(Br)no1` (configuration not stated) stands 18.5%.
Consider `CC1(CN)Cc2ccccc2C1`, for which the inhibition stood at 0.58%.
Under `O=C(NCCN1CCN(c2ncccn2)CC1)C12CC3CC(CC(C3)C1)C2` stands -4.05%.
The result for `CC(C)Nc1nc2cc(Cl)c(Cl)cc2n1[C@H]1O[C@@H](CO)[C@H](O)[C@@H]1O` reads 82.2%; that for `c1ccc2sc(SNC3CCCCC3)nc2c1`, 80%; that for `Cc1cccc(C(=O)O)c1O`, 35.8%.
The result for `Cc1ncc(C[n+]2csc(CCOP(=O)(O)OP(=O)(O)O)c2C)c(N)n1` reads 37.8%.
Consider `Oc1ccc(-c2nc3cc(O)cc(Br)c3o2)cc1`, for which the inhibition is 101%.
Under `O=C(Nc1ccc(C(F)(F)F)cn1)N1CCN(c2ncccc2C(F)(F)F)CC1` stands -6.44%; under `Cc1ccc(C)c(C(O)CNC(C)C)c1` (configuration not stated), 7.8%.
Under `Oc1ccc(Cl)cc1` stands -5.79%.
Under `O=C(Nc1ccc(Cl)cc1)Nc1ccc(Cl)c(Cl)c1` stands 52.2%; under `CNc1ccc([N+](=O)[O-])cc1-n1cnc(-c2ccc(C(F)(F)F)cc2)c1`, -2.07%.
Take `O=C(C(c1ccccc1)c1ccccc1)N1CCN(CC(O)COc2cccc3ncccc23)CC1` (configuration not stated): the inhibition came to 5.51%.
The result for `NC(Cc1ccc(O)cc1)C(=O)O` (racemic) reads 12.8%; that for `N#Cc1ccc(N2N=C3c4ccc(C(=O)O)cc4CC[C@@H]3[C@@H]2C2CCCC2)cc1Cl`, 20.4%.
Under `O=C(/C=C/c1cccc(F)c1)NC1CC1` stands 52.8%.
For `CCC[S+]([O-])c1ccc2[nH]c(NC(=O)OC)nc2c1` (configuration not stated), the inhibition was found to be 18.6%.
For the compound `CC(C(=O)O)c1ccc2c(c1)Cc1ccccc1-2` (configuration not stated), the inhibition turned out to be 63.7%.
Regarding `CC(=O)O[C@H]1C[C@@H]2CC[C@@H]3[C@H](CC[C@@]4(C)[C@H]3C[C@H](N3CC[N+](C)(C)CC3)[C@@H]4OC(C)=O)[C@@]2(C)C[C@@H]1N1CC[N+](C)(C)CC1`, the inhibition was found to be -3.02%.
Under `CCS(=O)(=O)N(Cc1cccnc1)c1cccc(-c2ccc(C#N)cc2)c1` stands 17%.
The result for `COc1cc(/C=C/C(N)=O)cc(OC)c1OC` reads 13.3%.
The result for `NS(=O)(=O)Oc1ccc2c3c(c(=O)oc2c1)CCCCC3` reads 91.6%; that for `O=C(CCCl)NCCc1ccccc1`, 11.9%.
With `C[C@H](CCC(=O)O)[C@H]1CC[C@H]2[C@@H]3[C@H](O)C[C@@H]4C[C@H](O)CC[C@]4(C)[C@H]3CC[C@]12C`, the inhibition was 3.14%.
Under `CC12CCC(=O)C=C1CCC1C2[C@@H](O)CC2(C)C1CC[C@]2(O)C(=O)COP(=O)(O)O` (some centres not stated) stands 2.87%; under `C[C@H](CCC(=O)O)[C@H]1CC[C@H]2[C@@H]3[C@@H](O)C[C@@H]4C[C@H](O)CC[C@]4(C)[C@H]3CC[C@]12C`, 62.8%; under `COC(=O)N1CC[C@@H]2[C@H]1CCC[C@@]2(O)C#Cc1cccc(C)c1`, 29.3%.
Under `CN1[C@@H]2CC[C@H]1C[C@@H](OC(=O)N1Cc3ccccc3NC1=O)C2` stands -7.98%; under `Cc1cnc(Nc2ccc(F)cc2Cl)nc1-c1c[nH]c(C(=O)N[C@H](CO)c2cccc(Cl)c2)c1`, 54.4%.
